From PubChem BioAssay (NCI)
About 83,000 compounds went through this panel and 20% of them were active in at least one assay; those are over-represented in the sample as a whole.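 Interpretation: 100, growth as untreated; towards 0, rising growth inhibition; 0, no net growth; 0 to -100, cell death. Compounds scoring below 10 were considered active.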 A number with no mark means an inactive call. Active and inactive are the calls of the source.

What was measured:
Experiment in all cases: NCI-60 one-dose screen, 48 h (100 = growth as untreated, 0 = no growth, -100 = all killed)
Details in all cases: 10 µM unless noted
[1] = system: SR leukemia
[2] = system: RPMI-8226 leukemia
[3] = system: OVCAR-8 ovarian
[4] = system: OVCAR-5 ovarian
[5] = system: OVCAR-4 ovarian
[6] = system: SK-OV-3 ovarian
[7] = system: IGROV1 ovarian
[8] = system: HS 578T breast
[9] = system: NCI/ADR-RES ovarian
[10] = system: T-47D breast
[11] = system: BT-549 breast
[12] = system: MDA-MB-435 melanoma
[13] = system: HCT-116 colon
[14] = system: HCC-2998 colon
[15] = system: KM12 colon
[16] = system: SW-620 colon
[17] = system: OVCAR-3 ovarian
[18] = system: MCF7 breast

Compound	growth [1]	growth [2]	growth [3]	growth [4]	growth [5]	growth [6]	growth [7]	growth [8]	growth [9]	growth [10]	growth [11]	growth [12]	growth [13]	growth [14]	growth [15]	growth [16]	growth [17]	growth [18]
COc1ccc(S(=O)(=O)N2CCN(C)CC2)cc1NC(=O)c1[nH]c(C)c2c1CCCCC2=O	58.2%	32.6%	63%	59.5%	57%	44.7%	47%	28.9%	96.9%	44.1%	90.4%	42.1%	53.5%	64.4%	64.7%			
COc1ccc2c(c1)c(-c1nonc1-c1cn(C)c3ccccc13)cn2C	30.1%	21.2%	35.6%	52%	45.5%	44.6%	42.5%	16.7%	17.1%	33.5%		1.09% (active)	26.6%	45.4%	25.7%	24.5%		
C=C1C(=O)O[C@H]2[C@H]1CC/C(C=Nc1ccc(C(F)(F)F)cc1N)=C\CC[C@@]1(C)O[C@@H]21	-2.49% (active)	-17% (active)	3.29% (active)	31.5%	23.3%	65.4%		7.74% (active)	23.4%	14.8%	16.3%	0.426% (active)	-77.1% (active)		20.3%	-32% (active)	-11.1% (active)	10.7%
COc1ccc(C(=O)COc2cccc(/C=C3\CSc4ccccc4C3=O)c2)cc1	-65.1% (active)	-62.4% (active)	6.51% (active)	32.4%	84.4%	108%		-11.1% (active)	15.1%	69.7%		-21.1% (active)	-87.5% (active)		-77.3% (active)	-96.9% (active)	64.4%	
O=C1c2cc3c(cc2-c2c1c1cc(F)c(F)cc1c(=O)n2CCCn1ccnc1)OCO3	-2.4% (active)	-10.1% (active)	12.1%	2.22% (active)	20.9%	6.12% (active)	21.2%	52.5%	6.95% (active)	4.88% (active)	12.5%	8.57% (active)	-12.8% (active)	13.5%	3.55% (active)	8.92% (active)		
c1ccc(-c2cc3n4c(-c5ccccc5)nn(-c5ccccc5)c4cnc-3n2)cc1	113%	84.5%	58.1%	92.3%	43.5%	63.8%		31.6%	84.4%	54.2%		60.4%	30.9%	83.9%	70.6%	52.2%	60.3%	50.6%
O=Nc1c(O)c(Cl)cc2ccccc12	71.7%	40.1%	68.6%	115%	78.9%	81.4%		89.4%	72.2%	-4.57% (active)	83.7%	91.8%	31.5%	115%	79.5%	46.2%	67.3%	49.6%
O=C1C=C(OCC=C(Cl)Cl)C(=O)c2ccccc21	51.6%	45.6%	71.5%	116%	15.9%	102%		55.5%	33.8%	38.9%	78.6%	-55.7% (active)	21.8%	112%	91%	78.3%	32.2%	26.6%
c1ccc(CCNc2ncnc3[nH]ncc23)cc1	107%	67%	95%	82.5%	81.1%	109%		66.3%	97.9%	79.3%	97.7%	112%		115%	109%	113%	108%	130%
COc1cc2c(cc1OC)C(Sc1ccc(SC)cc1)c1c(nc(N)c(C#N)c1N)O2 (stereo unspecified)	-37.4% (active)	-37.9% (active)	-90.6% (active)	-63.1% (active)	-94.8% (active)	-85.1% (active)	-68.9% (active)		-23.2% (active)	-47.1% (active)		-90.8% (active)	-86.8% (active)	-84.9% (active)	-72% (active)	-68.9% (active)		-51.2% (active)
O=c1c2c3c(sc2nc(N/N=C/c2cn(-c4ccccc4)nc2-c2ccc(Cl)cc2)n1Cc1ccccc1)CCCC3	59.3%	119%	98.2%	121%	109%	102%		94.2%	108%	105%		93.4%	90.3%		103%	107%	106%	104%
Clc1ccc2c(NCCCCNc3nc(N4CCOCC4)nc4ccccc34)ccnc2c1	-18.9% (active)	-32.2% (active)	9.88% (active)	64.8%	-13.1% (active)	64.5%		91.8%	55.6%	8.21% (active)	107%	14.1%	-7.74% (active)		33.4%	14.9%	-71.2% (active)	33.3%
COc1cccc(-c2nc(SCC(=O)Nc3ccc(C(=O)/C=C/c4ccc(OC)c(OC)c4)cc3)[nH]c(=O)c2C#N)c1	60.6%	93.3%	99.2%	110%	80.8%	90.5%	103%	82.4%	93.6%	78.1%	85.4%	92.3%	77.7%		81.5%	112%		
Cc1ccc2c(c1)C(=O)/C(=C/c1cccc(OCC(=O)c3ccc(Cl)cc3)c1)CS2	9.06% (active)	-27% (active)	69.7%	105%	104%	115%		99.9%	54.4%	84.9%	101%	65.3%	52.9%		60.3%		98.1%	47.4%
CSc1ccc(SC2c3ccc(C)cc3Oc3nc(N)c(C#N)c(N)c32)cc1 (stereo unspecified)	-22.9% (active)	-38% (active)	-92% (active)	-80.8% (active)	-94.8% (active)	15.1%	-86.2% (active)		-18.6% (active)	-45.1% (active)	-87.2% (active)	-86.7% (active)	-83.3% (active)	-88.2% (active)	-42.3% (active)	-68.1% (active)		-52.2% (active)
Cn1cc(C(=O)c2nc(-c3c[nH]c4ccc(Br)cc34)no2)c2cc(F)ccc21	101%	99.5%	94.6%	99.3%	93.1%	87.9%		85%	94.1%	89.7%	95.7%	100%	104%	97.5%	96.3%	95.3%	97.2%	82.1%
CC(=O)c1nc2ccccc2n1CC(=O)c1cccc(Cl)c1	-12.6% (active)	-11.8% (active)	10.1%	47.5%	22.9%	17.5%		19%	13.9%	-11.3% (active)	34.9%	-27.4% (active)	5.82% (active)	29.9%	8.72% (active)	23%	-31.3% (active)	1.85% (active)
C=C1c2nc3ccccc3n2C=C(c2cccc(Cl)c2)N1Cc1ccc(OC)cc1	-17.4% (active)	-15.6% (active)	9.77% (active)	35.3%	32.4%	5.13% (active)		15.5%	10.2%	-22.5% (active)	-1.26% (active)	-32.3% (active)	12.8%	25.7%	13%	20.6%	-28.1% (active)	4.64% (active)
CCNc1ncnc2c1cnn2C1CCCO1 (stereo unspecified)	94.3%	98.5%	115%	102%	108%	104%		113%	100%	104%	105%	103%	100%		99.1%	100%	111%	102%
